First the molecules themselves.
B1: Caulobacter ParB omega fusion; a variant is named by its letters at X, in order, B8GW30 (parent)
chain: MESVVVGEPGMSEGRRGLGRGLSALLGEVDAAPAQAPGEQLGGSREAPIEILQRNPDQPRRTFREEDLEDLSNSIREKGVLQPILVRPSPDTAGEYQIVAGERAWRAAQRAGLKTVPIMVRELDDLAVLEIGIIENVQRADLNVLEEALSYKVLMEKFERTQENIAQTIGKSXSHVANXMRLLXLPDEVQSYLVSGELTAXHARAIAAAADPVALAKQIIEGGLSVRETEALARKAPNLSAGKSKGGRPPRVKDTDTQALESDLSSVLGLDVSIDHRGSTGTLTITYATLEQLDDLCNRLTRGI

The text below walks through data of a collection of fitness landscapes (doi:10.1016/j.celrep.2020.107928).

Whole data set: some 81,000 sequences, median “one-hybrid fitness for binding parS DNA” near -0.17, cut for the highest 2% near 0.51. The list comes from a sample in which the highest values are over-represented; it also holds similar and randomly drawn sequences.

In the experiment the parent is B1. Put plainly: one-hybrid fitness for binding parS DNA (scaled: cognate 1, non-cognate 0); higher = stronger binding. Particulars: with parS DNA site. An outline of the steps:
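In E. coli USO, a HIS3 reporter with its site placed 19 bp from the promoter was used to select Caulobacter ParB variants randomised at four specificity codons. Growth lasted 48 hours at 37°C on histidine-free M9 containing 0.1 mM IPTG and 5 mM 3-AT. Fitness was taken as the log change in variant-to-wild-type read ratio from Illumina sequencing of pre- and post-selection plasmids, rescaled between the non-cognate and cognate sites.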
On to IFQR, for which the “one-hybrid fitness for binding parS DNA” value was at most 0.2. As for PTLA, the “one-hybrid fitness for binding parS DNA” value is at most 0.2. Regarding RHFG, the “one-hybrid fitness for binding parS DNA” value came out at 0.876. As to RHAH, the “one-hybrid fitness for binding parS DNA” value came out at 0.202. For RHFY the value was 0.377; for RHAG, 0.969; for RHAD, at most 0.2. Then RHFF, with at most 0.2; and DYKT, with at most 0.2.

For SRQA, the “one-hybrid fitness for binding parS DNA” value was at most 0.2. For DEKR the value was at most 0.2.

As to SVMF, the “one-hybrid fitness for binding parS DNA” value is at most 0.2.

On to RCFT, for which the “one-hybrid fitness for binding parS DNA” value was found to be 0.955.

Consider RPFT, for which the “one-hybrid fitness for binding parS DNA” value was at most 0.2. Then REFT, with at most 0.2; and RSFH, with at most 0.2.

As for RSFT, the “one-hybrid fitness for binding parS DNA” value turned out to be 0.751.

For RSFN, the “one-hybrid fitness for binding parS DNA” value amounted to 0.383. Then WLLH, with at most 0.2. In the case of REVI, the “one-hybrid fitness for binding parS DNA” value was at most 0.2. Then SAPY, with at most 0.2; and RMWR, with at most 0.2; and RLWQ, with at most 0.2.

As for RTWQ, the “one-hybrid fitness for binding parS DNA” value was at most 0.2. For RLWR the value was at most 0.2; for RLWG, 0.995. Then RTWF, with 0.275. Then RRWG, with 0.906; and RMWY, with 0.497. As to RRWF, the “one-hybrid fitness for binding parS DNA” value was at most 0.2. For RTWG the value was 1.03; for RMWG, 0.991; for RRWK, at most 0.2.

As to CQNS, the “one-hybrid fitness for binding parS DNA” value is at most 0.2. Take QVGP: the “one-hybrid fitness for binding parS DNA” value is at most 0.2. Consider QTRM, for which the “one-hybrid fitness for binding parS DNA” value was at most 0.2. Then ARLQ, with at most 0.2.

In the case of CHSG, the “one-hybrid fitness for binding parS DNA” value is at most 0.2. Then RCML, with 0.201. For PFAT the value was at most 0.2; for QRRC, at most 0.2. For SRTM the value was at most 0.2. Take KSRC: the “one-hybrid fitness for binding parS DNA” value was at most 0.2.

As to RIWM, the “one-hybrid fitness for binding parS DNA” value was determined as 0.361. KFWG: the “one-hybrid fitness for binding parS DNA” value was at most 0.2.

In the case of RHWQ, the “one-hybrid fitness for binding parS DNA” value was at most 0.2.

Take RIWG: the “one-hybrid fitness for binding parS DNA” value is 0.985. Then RKWG, with 0.952; and RHWG, with 0.844. Then RFWG, with 0.744. Then RKWF, with 0.219. On to RKWY, for which the “one-hybrid fitness for binding parS DNA” value worked out at 0.393.

Regarding DFWG, the “one-hybrid fitness for binding parS DNA” value is at most 0.2. For RHWM the value was at most 0.2.

In the case of RIWY, the “one-hybrid fitness for binding parS DNA” value amounted to 0.471. For KKLC the value was at most 0.2; for FRWG, at most 0.2. Then IIKT, with at most 0.2; and IYPT, with at most 0.2; and DRGE, with at most 0.2. For FVTP the value was at most 0.2; for HMNE, at most 0.2. For PPQC, the “one-hybrid fitness for binding parS DNA” value was at most 0.2. Take RERK: the “one-hybrid fitness for binding parS DNA” value was at most 0.2.

With DGKG, the “one-hybrid fitness for binding parS DNA” value is at most 0.2. Consider IFLY, for which the “one-hybrid fitness for binding parS DNA” value is at most 0.2. Then DNYC, with at most 0.2; and ALFC, with at most 0.2; and RSWG, with 0.93. For RCWG the value was 1.02; for RAWG, 0.989.

For the variant RSWF, the “one-hybrid fitness for binding parS DNA” value is at most 0.2. For RPWG the value was at most 0.2; for RAWK, at most 0.2. As to RDWG, the “one-hybrid fitness for binding parS DNA” value was at most 0.2.

As for RAWM, the “one-hybrid fitness for binding parS DNA” value was determined as 0.35. Take REWG: the “one-hybrid fitness for binding parS DNA” value is at most 0.2.

Take NGLR: the “one-hybrid fitness for binding parS DNA” value is at most 0.2. Then NTER, with at most 0.2; and REFQ, with at most 0.2.

On to WDSN, for which the “one-hybrid fitness for binding parS DNA” value is at most 0.2.

For KYTC, the “one-hybrid fitness for binding parS DNA” value was at most 0.2. Take TIAK: the “one-hybrid fitness for binding parS DNA” value was at most 0.2.

In the case of PMKR, the “one-hybrid fitness for binding parS DNA” value was at most 0.2.

For the variant RLKG, the “one-hybrid fitness for binding parS DNA” value stood at 0.945. Consider RLVK, for which the “one-hybrid fitness for binding parS DNA” value is at most 0.2. For RLKH the value was 0.247; for RLVQ, at most 0.2. Then RLKP, with at most 0.2; and RLVG, with 0.991; and QRLA, with at most 0.2.

On to IESL, for which the “one-hybrid fitness for binding parS DNA” value was at most 0.2. For KWDD the value was at most 0.2; for RVNC, 0.947; for RVNE, at most 0.2. For RVNR the value was at most 0.2; for RVDM, 0.258. For RVDF the value was at most 0.2; for RVDC, 0.846. For YLAV, the “one-hybrid fitness for binding parS DNA” value was at most 0.2.

For the variant CPVL, the “one-hybrid fitness for binding parS DNA” value was at most 0.2. On to ANSF, for which the “one-hybrid fitness for binding parS DNA” value was at most 0.2. For GFRL the value was at most 0.2; for RRFG, 0.831.

On to RRAR, for which the “one-hybrid fitness for binding parS DNA” value was at most 0.2. For RRAG the value was 0.738. For RRFD the value was at most 0.2. Then RRFM, with at most 0.2; and RRAP, with at most 0.2. Turning to SKVG, the “one-hybrid fitness for binding parS DNA” value is at most 0.2. With CPAW, the “one-hybrid fitness for binding parS DNA” value was at most 0.2. Consider QCMI, for which the “one-hybrid fitness for binding parS DNA” value was at most 0.2.

On to DCNA, for which the “one-hybrid fitness for binding parS DNA” value is at most 0.2. For RHYA the value was 0.562; for RHPA, at most 0.2; for RHRA, 0.58. Then DHNA, with at most 0.2; and RHDA, with 0.545. Then RHNA, with 0.543; and RHIA, with 0.316. For WLCT, the “one-hybrid fitness for binding parS DNA” value was at most 0.2. Then EVML, with at most 0.2; and IDCL, with at most 0.2.

With LAVM, the “one-hybrid fitness for binding parS DNA” value was at most 0.2. Consider TSYY, for which the “one-hybrid fitness for binding parS DNA” value was at most 0.2. Then APPD, with at most 0.2; and GVQC, with at most 0.2. For TPMT the value was at most 0.2. For IMES the value was at most 0.2; for QKYV, at most 0.2. Consider NYKT, for which the “one-hybrid fitness for binding parS DNA” value was at most 0.2. On to QTEY, for which the “one-hybrid fitness for binding parS DNA” value was at most 0.2. Then RAAH, with at most 0.2.

On to RAFN, for which the “one-hybrid fitness for binding parS DNA” value was determined as 0.426. Then RAFP, with at most 0.2. For the variant RAFS, the “one-hybrid fitness for binding parS DNA” value came to 1.02.

As to RAAD, the “one-hybrid fitness for binding parS DNA” value was at most 0.2. Then RAAS, with 1. For FSYG the value was at most 0.2. For WYKS the value was at most 0.2; for CKSM, at most 0.2; for QYLA, at most 0.2.

Turning to RTHY, the “one-hybrid fitness for binding parS DNA” value turned out to be 0.544. In the case of RCHY, the “one-hybrid fitness for binding parS DNA” value stood at 0.46. For RTIS the value was 1.01; for RTLD, at most 0.2; for RTLS, 1.01. Then RTLN, with 0.43; and RTRP, with at most 0.2; and RTIH, with at most 0.2. For RTIP the value was at most 0.2; for RTRH, 0.4; for RSHY, 0.491. In the case of RTRS, the “one-hybrid fitness for binding parS DNA” value was 0.83.
